About 17,000 (4.7%) of roughly 360,000 compounds were called active. Roughly 5% stayed inconclusive and do not appear here. Many of the other results were omitted from the sample, so actives are more common in it than they were. Unmarked numbers belong to inactive results. Cut-off read from the data, not from the text of the source: active = activity change below about -50%; inconclusive = mostly about -30% to -49%; inactive = weaker than that.
% is set by controls: 0 for no effect and ±100 for the full control effect.

This experiment is described as follows: qHTS for Inhibitors of Inflammasome Signaling: IL-1-beta AlphaLISA Primary Screen. The settings on record: THP-1 LPS/ATP IL-1B secretion, 16 h; at 57.5 µM, hits give low values. The text has this:
Inflammasomes are a set of intracellular multi-protein complexes that enable autocatalytic activation of inflammatory caspases and drive the innate immune response to counter harmful agents. […] A qHTS assay, based on AlphaLISA technology, was developed to screen the Molecular Libraries Small Molecule Repository (MLSMR) to look for novel inflammasome inhibitors. The assay detects IL-1B using AlphaLISA anti-IL-1B acceptor and donor beads. A decreased emission signal, indicating reduced IL-1B secretion, is the desired outcome for this assay. NIH Chemical Genomics Center [NCGC] NIH Molecular Libraries Probe Centers Network [MLPCN] MLPCN Grant: MH095513 Assay Provider: Shyam Biswal Ph.D., Johns Hopkins University Immunity. 2012 Jul 27;37(1):85-95. PMID: 22819042 [2] Curr Pharm Des. 2012;18(16):2320-8. PMID: 22390695
Three microliters containing 3000 THP-1 cells were dispensed into the wells of solid, white, tissue culture treated Greiner 1,536-well plates. Library compounds and positive control, Glyburide, were pin-transferred (23 nL) by a Kalypsys pin-tool equipped with a 1,536-pin array, resulting in final compound concentration ranges of 2.5 nM to 57.5 uM. After 1 hr of cell culture incubation (37 °C, 5% CO2), 1 microL of 1 microg/mL lipopolysaccharide (250 ng/mL, final) and 5 mM ATP (1.25 mM, final) were added to stimulate the cells. After 16 hr of cell culture incubation with the compounds, 1.5 uL of anti-IL-1B acceptor beads (6 ug/mL, final) and biotinylated antibody (0.6 nM, final) were added to the plate, followed by a 1 hr incubation at ambient temperature. To detect the secreted IL-1B, 1.5 uL of AlphaLISA SA-Donor beads (24 ug/mL, final) were added, followed by 30 min of incubation in the dark at ambient temperature. The AlphaLISA signal was read by a PerkinElmer EnVision plate reader with an ultrasensitive luminescence detector and 1536 Plate HTS AlphaScreen aperture (excitation of 680nm and emission of 615nm).
(In general: Quantitative high-throughput screening tests each substance at several concentrations.)
In the case of `CCN(C(=O)CN1CCN(Cc2ccccc2)CC1)c1c(N)n(Cc2ccccc2)c(=O)[nH]c1=O`, the activity change was 27.8%.

As for `Cc1ccc([C@H]2N[C@]3(CCCN(Cc4ccccc4)C3=O)[C@H]3C(=O)N(Cc4ccccc4)C(=O)[C@@H]23)cc1`, the activity change is 19.2%.

Consider `Cc1cccc(CS(=O)(=O)c2ncc(Cl)c(C(=O)Nc3ccc(F)cc3)n2)c1`, for which the activity change was -93.5% (active). In the case of `CN(c1ccccc1)S(=O)(=O)c1cccc(NC(=O)Cc2c(F)cccc2Cl)c1`, the activity change was 0%. `S=C(NCc1cccnc1)Nc1ccc(Cl)cc1Cl`: the activity change was 11%. `COc1ccc(C(O)(C2CCCCC2)C(CN2CCCC2)c2ccccc2)cc1` (stereo not given): the activity change is -54.5% (active). To `CCCCn1c(N)c(N(CC(C)C)C(=O)c2cnc(C)cn2)c(=O)[nH]c1=O` belongs -2.8%. As to `CCOC(=O)N1CCN(C(=O)c2ccc(S(=O)(=O)Nc3cccc(C(F)(F)F)c3)cc2)CC1`, the activity change is 0.178%. Turning to `CCN(CC(=O)Nc1c(F)cccc1F)C(=O)c1ccc(S(=O)(=O)N2CCCCC2)cc1`, the activity change was -1.87%.

As for `Cc1ccc([C@@H]2CC(=O)[C@@H]3CN(S(=O)(=O)c4ccc(C)cc4)[C@H](c4ccccc4F)C[C@@H]3N2S(=O)(=O)c2ccc(Cl)cc2)cc1`, the activity change was 0%. As to `CC(C)(O)C#Cc1ccc(CN2CCC(CO)(CCc3ccccc3)CC2)cc1`, the activity change was -1.38%. In the case of `CC12CCCCC1=CC(=O)CC2` (stereo not given), the activity change was 13.3%. In the case of `O=C(Nc1cccc(C(F)(F)F)c1)c1ccc(N2CCNCC2)c([N+](=O)[O-])c1`, the activity change is -82.2% (active). Regarding `CCCCN1C(=O)C(CC(=O)NC(c2ccccc2)c2ccccc2)CC(C(=O)N2CCOCC2)=C1C` (stereo not given), the activity change is 14.9%. As for `CC1(C(=O)NS(=O)(=O)Cc2cccc(Cl)c2)CCN1C(=O)Cc1ccccc1` (stereo not given), the activity change is 3.48%.

Take `CCC(C)NC(=O)c1ccc(N2CCC3(CC2)OCCO3)c([N+](=O)[O-])c1` (stereo not given): the activity change was 0.859%. Next, `CCOC(=O)c1oc2c(CN3CCN(C)CC3)c(O)ccc2c(=O)c1-c1ccc(Br)cc1`: 2.61%. Consider `O=C(CN1CCN(c2ncc(C(F)(F)F)cc2Cl)CC1)Nc1ccc2c(c1)OCO2`, for which the activity change is -50.6% (active).

Take `CCn1c(NCCc2ccc(OC)c(OC)c2)nc2c1c(=O)n(C)c(=O)n2C`: the activity change was 5.08%. Turning to `CCCCn1c(CN2CCN(CCO)CC2)nc2ccccc21`, the activity change is 44.1%. To `Cc1cccc(N(C(=O)Cc2cccs2)C(C(=O)NC2CCCC2)c2ccsc2)c1` (stereo not given) belongs 0%; to `COc1ccc(NC(=O)C2(C)Cc3c(-c4ccc(C(N)=O)cc4)ccnc3O2)cc1` (stereo not given), 0%. For the compound `O=C(NNC(=O)C1CCCC1)c1ccc(F)cc1`, the activity change is -5.32%. As for `COCCN(C(=O)c1ccco1)c1nnc(-c2ccc(OC)cc2)s1`, the activity change is -3.55%.

Turning to `N#CCCN(C(=S)Nc1ccc(Cl)c(Cl)c1)C1CCCCC1`, the activity change was -17.1%. Turning to `CC(=O)Nc1ccc(C(=O)Nc2cc(S(=O)(=O)N3CCOCC3)ccc2N2CCOCC2)cc1`, the activity change is -12.6%.

As for `CCN(CC)CCCC(C)n1c2nc(=O)[nH]c(=O)c-2nc2cc(Cl)ccc21` (stereo not given), the activity change is -77.2% (active).

In the case of `Cc1c(NC(=O)C(C)OC(=O)c2ccccc2O)c(=O)n(-c2ccccc2)n1C` (stereo not given), the activity change is 2.66%. In the case of `COc1ccc(-c2csc(Nc3cccc(C)n3)n2)cc1OC`, the activity change was -7.72%.

With `Cc1ccc(-c2ccc(C3=CC(=O)CC(C)(C)C3=O)cc2)cc1`, the activity change is -18.9%.

On to `CC(C)n1ncc2c(C(=O)N3CCN(Cc4cccs4)CC3)cc(C3CC3)nc21`, for which the activity change was -6.72%. Regarding `CC(=O)N1CCN(Cc2cc(=O)oc3cc(C)ccc23)CC1`, the activity change is 19.5%. As to `Cc1ccc(-c2nc3c(C)cc(Br)cn3c2Cc2ccccc2)cc1`, the activity change is 58%.

With `CC(=O)c1ccc(-c2cnc3c(NC=O)cc(-c4cccc(NS(C)(=O)=O)c4)cn23)cc1`, the activity change is -68.2% (active). In the case of `Cc1cccc(C)c1NC(=O)C(Cl)C(=O)c1ccccc1` (stereo not given), the activity change is -95.8% (active). For the compound `Cc1cc(C)nc(SCc2ccccc2C#N)n1`, the activity change was -12.7%. As for `O=[N+]([O-])c1ccc(N=NNc2ccc([N+](=O)[O-])cc2)cc1`, the activity change is -3.41%.

With `CCCc1nc2ccccc2n1C(C)C(=O)NC(C)(C)C` (stereo not given), the activity change is 29%. With `COc1ccc(C(=O)OCC(=O)Nc2cccc(C(C)=O)c2)cc1OC`, the activity change is 20.1%. As to `CC(C)Oc1ccc(C2NC(=O)NC2=O)cc1` (stereo not given), the activity change was 10.2%.

With `CCCCn1nnnc1C(c1cccc(OC)c1OC)N1CCN(C/C=C/c2ccccc2)CC1` (stereo not given), the activity change is -23.9%. For the compound `N#C/C(=C\c1ccc(-c2cccc([N+](=O)[O-])c2)o1)C(=O)NCCN1CCOCC1`, the activity change is -79.4% (active). `CC(=O)c1c(N2CCN(c3ccc(F)cc3)CC2)nc(=S)n(-c2ccccc2)c1C`: the activity change was -79.7% (active). As for `Cc1ccccc1C#CC1=CC(=O)CC(C)(C)C1`, the activity change is -52.1% (active).

As to `COc1ccc(C2CC(c3cccs3)=Nc3ccccc3S2)cc1OC` (stereo not given), the activity change is -56.2% (active).

On to `Cc1ccccc1NC(=O)Cc1nc(COC(=O)CNC(=O)c2ccc(Cl)cc2Cl)cs1`, for which the activity change is 11%.

Turning to `CCN1C[C@@H]2[C@@H]3C(=O)N(Cc4ccccc4)C(=O)[C@@H]3[C@](C)(C1=O)N2C(=O)c1ccc(C(C)(C)C)cc1`, the activity change was 0%.

`COC(=O)c1ccc2nc(C3CCCCC3)c(Cc3cccc(F)c3)n2c1`: the activity change is 20.9%. Take `CC(C)c1cccc(C(C)C)c1Nc1cn[nH]c1`: the activity change was -1.8%. With `COCc1ccc(C(=O)NC2CC(C)(C)Cc3c2cnn3-c2ccc(C)cc2)o1` (stereo not given), the activity change was -2.96%.
